Data: article PMC4102417

Test system: murine 3T3 fibroblasts
Assay: primary screen, percent viability or growth; higher = less effect of the substance
Description: Similarly, for measuring the cytotoxicity concentration (CC50) for 3T3 fibroblast cells, cultures were incubated with drugs for 72 hours and developed using Alamar Blue (Alamar Biosciences Inc, Sacramento, CA) as previously described.

SMILES	Mammalian (3T3) cell % growth at 10 uM
CC1=CC(=O)C2C(C)(C)CCCC2(C)C1(O)CCc1ccoc1 (stereo not drawn)	75.8%
OCCN1CCN(CCCN2c3ccccc3Sc3ccc(C(F)(F)F)cc32)CC1	100%
CCc1nc(N)nc(N)c1-c1ccc(Cl)cc1	97.6%
CCC(=C(c1ccccc1)c1ccc(OCCN(C)C)cc1)c1ccccc1	97%
CC1OC(OC2C(OC3CCC4(C)C(CCC5(C)C4CC=C4C6CC(C)(C)CCC6(C(=O)O)CCC45C)C3(C)CO)OCC(O)C2O)C(O)C(O)C1O (stereo not drawn)	6.8%
O=c1cc(-c2ccc(O)cc2)oc2cc(O)cc(O)c12	73.6%
C=CC(C1=CC(=O)C=CC1=O)c1ccccc1 (stereo not drawn)	97.5%
COc1cc2c(cc1OC)C1C(=O)c3ccc4c(c3OC1CO2)CC(C(C)C)O4 (stereo not drawn)	19.3%
C[C@H]1CC[C@]2(NC1)O[C@H]1C[C@H]3[C@@H]4CC[C@H]5C[C@@H](O[C@@H]6O[C@H](CO)[C@H](O[C@@H]7O[C@H](CO)[C@@H](O)[C@H](O[C@@H]8OC[C@@H](O)[C@H](O)[C@H]8O)[C@H]7O[C@@H]7O[C@H](CO)[C@@H](O)[C@H](O)[C@H]7O)[C@H](O)[C@H]6O)CC[C@]5(C)[C@H]4CC[C@]3(C)[C@H]1[C@@H]2C	0.1%
CC(C)c1c(O)ccc2c1CC[C@H]1C(C)(C)CCC[C@]21C	67.4%
COc1ccc2cc1Oc1ccc(cc1)C[C@H]1c3c(cc4c(c3Oc3cc5c(cc3OC)CCN(C)[C@@H]5C2)OCO4)CCN1C	33.1%
O=C(Nc1ccc([N+](=O)[O-])cc1Cl)c1cc(Cl)ccc1O	10.5%
CN1CCN(CCCN2c3ccccc3Sc3ccc(C(F)(F)F)cc32)CC1	94.7%
COc1ccc(-c2coc3cc(O)ccc3c2=O)c(O)c1O	1.4%
CCOC(=O)C1=C(COCCN)NC(C)=C(C(=O)OC)C1c1ccccc1Cl.O=S(=O)(O)c1ccccc1 (stereo not drawn)	100%
COC(=O)C1(C)CCCC2(C)c3ccc(C(C)C)cc3C(=O)CC12 (stereo not drawn)	91.8%
Cc1ccc(C(=O)C(C)CN2CCCCC2)cc1 (stereo not drawn)	0.2%
CC(C)CCCC(C)C1CCC2C3CC(=O)C4CC(O)CCC4(C)C3CCC12C (stereo not drawn)	100%
COC(=O)C1(C)CCCC2(C)c3ccc(O)c(C(C)C)c3CCC12 (stereo not drawn)	38.5%
N[C@H](C(=O)O)[C@@H]1CC(Cl)=NO1	48.2%
COC1C=CC23c4cc5c(cc4CN(CC2O)C3C1)OCO5 (stereo not drawn)	36.2%
